According to PubChem BioAssay:
Several values for one entry are separate records, joined by “and”; a condition that tells them apart may be missing. Identical values can stand only once. Activity calls are given as the source filed them.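 How the source made its calls, unless noted: active means normalized viability below 100% at a tested concentration; inactive means the rest.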

Key:
[1] = hESC survival regulators, cell-based (AID 493140; call rule not given here;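 further: cells exposed to compounds for four days before counting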); conditions: human embryonic stem cell survival screen; stronger effect = higher value
[2] = liver-stage malaria parasite growth inhibition, primary screen, cell-based, HepG2, luciferase luminescence, HepG2 viability (AID 624349; in the data active means parasite load remaining mostly below about 12%, no sharp cut-off; inactive means mostly above about 10%;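 further: 100% = mean of DMSO negative control wells on the same plate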); conditions: P. berghei liver stage in HepG2, luciferase luminescence, concentration not given here; parasite load remaining: stronger effect = lower value; viability: measured here: HepG2 viability without parasites
[3] = stimulators of nuclear beta-catenin in C2C12, primary screen, imaging, WNT3A-conditioned medium, mouse C2C12, NPC library (AID 1117326; in the data active means nuclear beta-catenin stimulation mostly above about 4.2%, no sharp cut-off; inactive means mostly below about 10%); conditions: stronger effect = higher value
[4] = stimulators of insulin release from INS-1E, primary screen, cell-based, 5 mM glucose, NPC library (AID 1117329;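 active means compound raises insulin release from rat beta cells at 5 mM glucose, no numeric limit stated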); conditions: rat INS-1E insulin secretion, at 10 µM, stronger effect = higher value
[5] = growth inhibition of GSK3B-pretreated HCT116 cells – cell-based, CellTiter-Glo, 0.2 to 20 µM (AID 1117336;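 active means compounds lowering colon cancer cell viability after pretreatment blocking the GSK3B kinase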); conditions: HCT116 viability after GSK3B inhibitor, at 20 µM, stronger effect = higher value
[6] = inhibition of endothelial tube formation, primary screen, imaging, VEGF stimulated, CD31 staining, tube area, NPC library (AID 1117340;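 active means compound that reduces growth-factor-driven endothelial tube area in a mixed cell culture, no cutoff stated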); conditions: VEGF-stimulated ADSC/ECFC co-culture, at 10 µM, stronger effect = higher value
[7] = glucagon-like peptide 1 release enhancers, primary assay, NCI-H716 cell line, NPC library (AID 1117341;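 active means compound raises GLP1 secretion from the human gut endocrine cells, with no numeric limit stated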); conditions: NCI-H716 cells, at 10 µM, stronger effect = higher value
[8] = HCT116 colon cancer cell growth inhibition, primary screen, CellTiter-Glo luminescence, NPC library (AID 1117342;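 active means compounds that lower survival of HCT116 colon cancer cells in the luminescence readout, no numeric limit stated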); conditions: at 20 µM (top of the series)
[9] = CellTiter-Glo luminescent readout of SW480 viability loss, NPC library primary (AID 1117343;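 active means compounds that lower viability of the colon cancer cells in the luminescence readout, with no numeric limit stated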); conditions: CellTiter-Glo luminescence; at 20 µM (top of the series) unless noted
[10] = decreased DLD-1 cellular survival, CellTiter-Glo luminescent readout, NPC compound collection, primary HTS (AID 1117346;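 active means compounds that lower survival of DLD-1 colon cancer cells in the luminescence readout, no cutoff given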); conditions: DLD-1 viability, CellTiter-Glo luminescence; at 20 µM (top of the series)
[11] = differential killing of epithelial or mesenchymal cells, primary screen, imaging, PC-3E GFP, TEM4-18 mCherry, co-culture (AID 1345086;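 active means compounds killing one labelled cell type while sparing the other, by normalised counts and ratio limits, not self-fluorescent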;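 on all read-outs here: cells exposed to compound for 72 h before imaging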;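 on red/green cell ratio (normalised): normalised mesenchymal count divided by normalised epithelial count so high means epithelial killing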); conditions: imaging cell counts, at 1 µM; for red/green cell ratio (normalised): actives lie on both sides, counts scaled to control wells, 1 = unselective
[12] = sensitizers of A549 cells to miR-34 induction, primary screen, imaging, A549 dox-inducible miR-34, nuclei and caspase counts (AID 1347080;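 active means compounds whose cell count with miR-34 switched on is under 0.7 times the count with it off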); conditions: A549 miR-34 inducible, Hoechst nuclei count, 48 h
[13] = survival rescue of mitochondrial mutant cells in low glucose, primary screen, MELAS cybrids, Rieske KO mouse fibroblasts, CellTiter-Glo (AID 1508586;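 active means mean z-score across replicates of 1.96 or higher in either the MELAS or the Rieske mutant cell line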;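 further: z relative to plate mean and SD of compound and empty wells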)
[14] = target: NAD(+) hydrolase SARM1 (Homo sapiens) (UniProt Q6SZW1); test: SARM1 TIR NADase inhibitors, cell lysate, NAD-Glo luminescence (AID 1508614;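 active means compound whose remaining NAD level is above about 45 nM, limit read from the data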); conditions: SAM-TIR HEK293T lysate NADase, at 1 µM, stronger effect = higher value
[15] = ovarian cancer cell viability with rucaparib, profiling panel, oncology-focused library, rucaparib conditional (AID 1508598); conditions: patient-derived ovarian cancer cells, CellTiter-Glo viability, 144 h, stronger effect = lower value
[16] = LFS_MB_P medulloblastoma growth inhibition, cell-based, chromothripsis tumors, cisplatin or BGB combos (AID 1671449; in the data active means inhibition above about 80%;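 further: cells exposed for 96 hours; 0% = vehicle DMSO and 100% = killing by high DMSO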); conditions: LFS_MB_P medulloblastoma cells
[17] = HDN33 neuroblastoma growth inhibition, cell-based, chromothripsis tumors, cisplatin or BGB combos (AID 1671450; in the data active means inhibition above about 80%;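 further: cells exposed to compound for four days; 0% = vehicle DMSO and 100% = cell killing by high DMSO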); conditions: HDN33 neuroblastoma cells, stronger effect = higher value
[18] = ICB984 medulloblastoma cell growth inhibition, synergistic combos for chromothripsis tumors, cisplatin or BGB combos (AID 1671451; call rule not given here;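 further: cells exposed for 96 hours before readout; 0% = vehicle DMSO and 100% = killing by high DMSO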); conditions: ICB984 medulloblastoma cells, drug combinations, stronger effect = higher value
[19] = HTB85 osteosarcoma cell growth inhibition, synergistic combos for chromothripsis tumors, BGB or cisplatin IC20 combos (AID 1671453; in the data active means inhibition above about 80%;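 further: cells exposed for 96 hours before readout; 0% = vehicle DMSO and 100% = high DMSO killing control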); conditions: HTB85 osteosarcoma cells, drug combinations, stronger effect = higher value
[20] = MDA-MB-436 breast carcinoma cell growth inhibition, synergistic combos for chromothripsis tumors, BGB or cisplatin combos (AID 1671458; call rule not given here;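 further: cells exposed for 96 hours; 0% = vehicle DMSO and 100% = killing by high DMSO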); conditions: MDA-MB-436 breast carcinoma growth inhibition, drug combinations, stronger effect = higher value
[21] = measured here: epithelial PC-3E GFP cell survival
[22] = measured here: mesenchymal TEM4-18 mCherry cell survival
[23] = stronger effect = lower value, cell number ratio, induced over uninduced
[24] = measured here: relative caspase fold change +Dox/-Dox
[25] = measured here: total cells with miR-34 induction, stronger effect = lower value
[26] = measured here: total cells without miR-34 induction
[27] = MELAS cybrid survival, CellTiter-Glo 48 h, stronger effect = higher value
[28] = Rieske KO mouse fibroblast survival, CellTiter-Glo 72 h

Chain of NAD(+) hydrolase SARM1 (Homo sapiens) (Q6SZW1 whole entry, looked up): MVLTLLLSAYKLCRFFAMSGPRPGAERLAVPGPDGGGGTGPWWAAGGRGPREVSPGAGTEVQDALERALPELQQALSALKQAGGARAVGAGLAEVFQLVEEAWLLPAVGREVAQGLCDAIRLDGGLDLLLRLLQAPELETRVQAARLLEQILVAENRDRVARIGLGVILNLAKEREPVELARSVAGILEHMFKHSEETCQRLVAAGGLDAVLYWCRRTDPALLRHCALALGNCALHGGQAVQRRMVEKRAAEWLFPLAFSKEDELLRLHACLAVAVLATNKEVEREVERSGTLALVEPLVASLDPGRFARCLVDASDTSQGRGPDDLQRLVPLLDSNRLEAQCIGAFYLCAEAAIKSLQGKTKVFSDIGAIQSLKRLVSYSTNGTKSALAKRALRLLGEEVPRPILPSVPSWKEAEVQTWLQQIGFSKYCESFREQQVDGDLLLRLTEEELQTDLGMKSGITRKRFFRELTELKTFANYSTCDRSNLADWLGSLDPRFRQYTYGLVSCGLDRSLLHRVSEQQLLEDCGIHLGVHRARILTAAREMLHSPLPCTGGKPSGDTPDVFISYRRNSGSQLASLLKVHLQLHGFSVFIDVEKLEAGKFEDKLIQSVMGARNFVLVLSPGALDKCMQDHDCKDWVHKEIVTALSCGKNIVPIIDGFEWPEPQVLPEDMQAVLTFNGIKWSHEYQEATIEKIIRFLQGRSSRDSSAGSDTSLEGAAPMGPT

CC(=O)c1ccc2c(c1)N(CCCN(C)C)c1ccccc1S2
survival [1]: 4.75 (inactive) | parasite load remaining [2]: 84% (inactive) and 65.2% (inactive) and 28% (inactive) | viability [2]: 104% and 77.6% and 98.4% | nuclear beta-catenin stimulation ([3]; at 10 µM): 0.3% (inactive) | nuclear beta-catenin stimulation ([3]; stimulation, at 2 µM): 1.4% | insulin secretion stimulation [4]: 17.4% (inactive) | viability decrease [5]: 50.2% (active) | tube area decrease [6]: 12.5% (inactive) | GLP1 secretion stimulation [7]: 11.1% (inactive) | inhibition of viability [8]: 55.9% (active) | viability decrease (inhibition) [9]: 110% (active) | viability decrease (inhibition) [10]: 24.9% (inactive) | red/green cell ratio (normalised) [11]: 0.9 (inactive) | normalised cell number [11, 21]: 0.98 | normalised cell number [11, 22]: 0.88 | fold change [12, 23]: 0.938 (inactive) and 0.873 (inactive) and 0.834 (inactive) | fold change [12, 24]: 0.931 and 1.11 and 5.05 | cell count [12, 25]: 3460 and 8350 and 10600 | cell count [12, 26]: 3690 and 9570 and 12700 | z-score [13, 27]: -0.172 (inactive) | z-score [13, 28]: 0.00604 | remaining NAD [14]: 10 nM (inactive)

O=C(CCCCCCC(=O)Nc1ccccc1)NO
nuclear beta-catenin stimulation ([3]; at 10 µM): 7.6% (inactive) | nuclear beta-catenin stimulation ([3]; stimulation, at 2 µM): 7.1% | insulin secretion stimulation [4]: -1.2% (inactive) | viability decrease [5]: 53.5% (active) | tube area decrease [6]: 103% (active) | GLP1 secretion stimulation [7]: 0.5% (inactive) | inhibition of viability [8]: 108% (active) | viability decrease (inhibition) [9]: 110% (active) | viability decrease (inhibition) [10]: 58% (active) | red/green cell ratio (normalised) [11]: 1.29 (inactive) | normalised cell number [11, 21]: 0.33 | normalised cell number [11, 22]: 0.42 | fold change [12, 23]: 1.09 (inactive) and 1.01 (inactive) and 0.979 (inactive) | fold change [12, 24]: 0.756 and 1.04 and 1.07 | cell count [12, 25]: 1690 and 5020 and 1390 | cell count [12, 26]: 1540 and 4980 and 1420 | z-score [13, 27]: 0.575 (inactive) and -2.2 (inactive) | z-score [13, 28]: 0.979 and -1.4 | viability ([15]; at 0.000305 µM, OCI-C5x cells, with rucaparib 10 µM, 100% = cells with rucaparib alone): 108% (inactive) | viability ([15]; at 0.000305 µM, OCI-C5x cells, without rucaparib): 108% (inactive) | viability ([15]; at 0.000305 µM, OCI-P5x cells, with rucaparib 20 µM, 100% = cells with rucaparib alone): 87.7% (active) | viability ([15]; at 0.000305 µM, OCI-P5x cells, without rucaparib): 91.8% (active) | viability ([15]; at 0.00122 µM, OCI-C5x cells, with rucaparib 10 µM, 100% = cells with rucaparib alone): 112% (inactive) | viability ([15]; at 0.00122 µM, OCI-C5x cells, without rucaparib): 106% (inactive) | viability ([15]; at 0.00122 µM, OCI-P5x cells, with rucaparib 20 µM, 100% = cells with rucaparib alone): 83% (active) | viability ([15]; at 0.00122 µM, OCI-P5x cells, without rucaparib): 97.1% (active) | viability ([15]; at 0.00488 µM, OCI-C5x cells, with rucaparib 10 µM, 100% = cells with rucaparib alone): 113% (inactive) | viability ([15]; at 0.00488 µM, OCI-C5x cells, without rucaparib): 110% (inactive) | viability ([15]; at 0.00488 µM, OCI-P5x cells, with rucaparib 20 µM, 100% = cells with rucaparib alone): 109% (inactive) | viability ([15]; at 0.00488 µM, OCI-P5x cells, without rucaparib): 96.9% (active) | viability ([15]; at 0.0195 µM, OCI-C5x cells, with rucaparib 10 µM, 100% = cells with rucaparib alone): 111% (inactive) | viability ([15]; at 0.0195 µM, OCI-C5x cells, without rucaparib): 114% (inactive) | viability ([15]; at 0.0195 µM, OCI-P5x cells, with rucaparib 20 µM, 100% = cells with rucaparib alone): 112% (inactive) | viability ([15]; at 0.0195 µM, OCI-P5x cells, without rucaparib): 93.3% (active) | viability ([15]; at 0.0781 µM, OCI-C5x cells, with rucaparib 10 µM, 100% = cells with rucaparib alone): 110% (inactive) | viability ([15]; at 0.0781 µM, OCI-C5x cells, without rucaparib): 108% (inactive) | viability ([15]; at 0.0781 µM, OCI-P5x cells, with rucaparib 20 µM, 100% = cells with rucaparib alone): 96.2% (active) | viability ([15]; at 0.0781 µM, OCI-P5x cells, without rucaparib): 83% (active) | viability ([15]; at 0.313 µM, OCI-C5x cells, with rucaparib 10 µM, 100% = cells with rucaparib alone): 57.7% (active) | viability ([15]; at 0.313 µM, OCI-C5x cells, without rucaparib): 57.4% (active) | viability ([15]; at 0.313 µM, OCI-P5x cells, with rucaparib 20 µM, 100% = cells with rucaparib alone): 61.2% (active) | viability ([15]; at 0.313 µM, OCI-P5x cells, without rucaparib): 46.1% (active) | viability ([15]; at 1.25 µM, OCI-C5x cells, with rucaparib 10 µM, 100% = cells with rucaparib alone): 73.9% (active) | viability ([15]; at 1.25 µM, OCI-C5x cells, without rucaparib): 52.8% (active) | viability ([15]; at 1.25 µM, OCI-P5x cells, with rucaparib 20 µM, 100% = cells with rucaparib alone): 65.9% (active) | viability ([15]; at 1.25 µM, OCI-P5x cells, without rucaparib): 55.9% (active) | viability ([15]; at 5 µM, OCI-C5x cells, with rucaparib 10 µM, 100% = cells with rucaparib alone): 8.43% (active) | viability ([15]; at 5 µM, OCI-C5x cells, without rucaparib): 7.74% (active) | viability ([15]; at 5 µM, OCI-P5x cells, with rucaparib 20 µM, 100% = cells with rucaparib alone): 8.03% (active) | viability ([15]; at 5 µM, OCI-P5x cells, without rucaparib): 14.8% (active) | remaining NAD [14]: 10 nM (inactive) | inhibition ([16]; at 0.5 µM, stronger effect = higher value): 76.8% (inactive) | inhibition ([16]; measured here: combination with BGB IC20, at 0.005 µM): -24% | inhibition ([16]; measured here: combination with BGB IC40, at 0.005 µM): -25.1% | inhibition ([16]; measured here: combination with BGB IC40, at 0.05 µM): -21.7% | inhibition ([16]; measured here: combination with cisplatin, at 0.5 µM, stronger effect = higher value): 48.5% | inhibition ([16]; measured here: combination with cisplatin, at 5 µM, stronger effect = higher value): 107% | inhibition ([17]; BGB combo, at 5 µM): 92.3% | inhibition ([17]; at 0.5 µM): 20.4% (inactive) | inhibition ([17]; cisplatin combo, at 5 µM): 98% | inhibition ([17]; measured here: with BGB IC20 combination, at 0.5 µM): 5.45% | inhibition ([17]; measured here: with cisplatin IC20 combination, at 0.5 µM): 18.5% | inhibition ([17]; single agent, at 5 µM): 96.3% | inhibition ([18]; BGB IC20 combo, at 0.005 µM): -9.97% | inhibition ([18]; BGB IC40 combo, at 0.005 µM): -34% | inhibition ([18]; BGB IC40 combo, at 0.05 µM): 71.5% | inhibition ([18]; at 0.5 µM): -21.1% (inactive) | inhibition ([18]; cisplatin combo, at 0.05 µM): 70.7% | inhibition ([18]; cisplatin combo, at 0.5 µM): -19.8% | inhibition ([18]; cisplatin combo, at 5 µM): -86.6% | inhibition ([18]; measured here: 5 uM single agent, at 5 µM): -52.1% | inhibition ([19]; at 0.5 µM): 1.09% (inactive) | inhibition ([19]; measured here: with BGB IC20, at 0.5 µM): -18.4% | inhibition ([19]; measured here: with BGB IC20, at 5 µM): 80.9% | inhibition ([19]; measured here: with cisplatin IC20, at 0.5 µM): 21.1% | inhibition ([19]; measured here: with cisplatin IC20, at 5 µM): 89.9% | inhibition ([19]; single agent, at 5 µM): 87.5% | inhibition ([20]; at 0.5 µM): -18.9% (inactive) | inhibition ([20]; measured here: BGB combination, at 0.5 µM): -38.5% | inhibition ([20]; measured here: BGB combination, at 5 µM): 32% | inhibition ([20]; measured here: cisplatin combination, at 0.5 µM): -20.9% | inhibition ([20]; measured here: cisplatin combination, at 5 µM): 36.6%
